Data taken from PubChem BioAssay AID602396 (The Scripps Research Institute Molecular Screening Center, 2012).
Screen size: about 360,000 compounds; about 460 (0.13%) were called active.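 Rule for the calls: active = inhibition above the mean inhibition of all tested compounds plus 3 SD (cut at about 73% in these data); inactive = the rest.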 The list comes from a sample in which actives are over-represented; it also holds similar structures and randomly drawn compounds.

target: Nuclear receptor subfamily 5 group A member 2 (Homo sapiens) (UniProt O00482); assay: reduction of NR5A2-driven StAR reporter activity – cell-based, luminescence, HEK293T, StAR-luciferase reporter, primary screen (AID 602396); settings: LRH-1 transfected, 24 h, at 3.6 µM, hits give high values;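 note: 0% = DMSO wells and 100% = reporter-only cells lacking LRH-1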
Sequence (O00482 whole entry, looked up): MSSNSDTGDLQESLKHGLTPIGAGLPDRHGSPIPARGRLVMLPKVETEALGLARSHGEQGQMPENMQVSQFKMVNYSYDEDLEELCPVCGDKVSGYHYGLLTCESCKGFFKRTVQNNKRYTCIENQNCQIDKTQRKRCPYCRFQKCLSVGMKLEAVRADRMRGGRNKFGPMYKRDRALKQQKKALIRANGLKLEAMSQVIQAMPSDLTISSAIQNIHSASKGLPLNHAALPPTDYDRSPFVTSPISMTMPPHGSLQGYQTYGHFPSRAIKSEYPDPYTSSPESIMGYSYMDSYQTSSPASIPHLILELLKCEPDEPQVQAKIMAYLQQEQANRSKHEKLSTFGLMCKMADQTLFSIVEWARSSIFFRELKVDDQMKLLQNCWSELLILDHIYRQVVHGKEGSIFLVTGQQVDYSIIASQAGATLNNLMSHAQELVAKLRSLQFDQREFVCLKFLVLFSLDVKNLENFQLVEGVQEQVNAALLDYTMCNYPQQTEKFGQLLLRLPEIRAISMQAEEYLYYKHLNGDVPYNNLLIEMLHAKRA

inhibition, active:
O=C(CC(O)(C(F)(F)F)C(F)(F)F)Nc1ccc(Cl)c(Cl)c1 100%

inhibition, inactive:
COC(=O)[C@]1(C)N[C@H](CN(C)C(=O)c2ccc(C(C)(C)C)cc2)[C@@H]2C(=O)N(C)C(=O)[C@@H]21 -20.1%, CCOC(=O)CSC1=N/C(=C/c2ccc(-n3cncn3)cc2)C(=O)N1C(C)=O 11.2%, Cc1ccc(NC(=O)CSc2sc3c(O)cc(=O)[nH]c3c2C#N)cc1C 6.61%, CCOc1ccc(Br)cc1S(=O)(=O)Nc1ccc(C(=O)OC(C)C(=O)N(C)c2ccccc2)cc1 (stereo unspecified) -9.98%, COC(=O)c1cn(C)c2ccc(S(=O)(=O)N3CC(C)CC(C)C3)cc2c1=O (stereo unspecified) -9.25%, CCn1c(C)nc2c1C(=O)c1ccccc1C2=O -4.55%, O=C(Nc1ccc(Cl)c(Cl)c1)N1CC=C(c2ccccc2)CC1 -22.6%, CC(=O)c1cnc(SCC(=O)O)nc1C -8.72%, Cc1ccc(S(=O)(=O)N2C3C=CC(C3)C2C(=O)O)cc1 (stereo unspecified) -13.6%, Cc1ccccc1/[N+]([O-])=C/c1ccncc1 13%, COc1ccccc1N1CCN(CC(=O)NCCc2ccc(S(N)(=O)=O)cc2)CC1 16.7%, Cn1cc(CNC(=O)c2ccc(OC3CCN(Cc4ccccn4)CC3)cc2)cn1 16.2%, CC1CC(c2ccccc2)n2nc(NC(=O)c3cccs3)nc2N1 (stereo unspecified) 5.57%, CCn1nc(C)cc1C(=O)N1CCCC(C(=O)c2cccc(OC)c2)C1 (stereo unspecified) 6.22%, COCCN(C(=O)C(C)N1C(=O)c2ccccc2C1=O)c1c(N)n(CC(C)C)c(=O)[nH]c1=O (stereo unspecified) -4.66%, O=C(CN1CCN(S(=O)(=O)c2ccc3ccccc3c2)CC1)NC(=O)NC1CCCCC1 14.8%, COC(=O)c1ccc(CSc2ccc(S(=O)(=O)N3CCCCC3)cn2)cc1 0.83%, CC(Sc1nnc(-c2cccs2)n1C1CC1)C(=O)NCC1CCCO1 (stereo unspecified) -12.2%, CCOCCCNC(=O)c1cn(CC(C)C)c(=O)c2c1c1ccccc1n2C 0.96%, C[C@H](NC(=O)C1CCN(S(=O)(=O)c2ccccc2)CC1)C(=O)NCc1ccccc1 -15.6%, Cn1c(N)cc(-c2ccc(F)cc2)c(C#N)c1=O 6%, CC(=O)N1CCC(C(=O)OCc2ccc(Cl)cc2)(c2ccccc2)CC1 -12.7%, COc1ccc(OCCn2ccnc2C)cc1 10.9%, COc1ccc(S(=O)(=O)N2CCCCC2)cc1NC(=O)C1CC(=O)N(c2ccc3c(c2)OCCO3)C1 (stereo unspecified) 8.99%, CC1C=CCC2C(=O)N(c3cccc(C(=O)N4CCCCCC4)c3)C(=O)C12 (stereo unspecified) 6.85%, CCN(CC)C(=O)C1=C(C)N(Cc2ccccc2)C(=O)C(CC(=O)NC(c2ccccc2)c2ccccc2)C1 (stereo unspecified) -17.2%, COc1cccc(CNS(=O)(=O)c2cc3c(cc2C)n(C)c(=O)c(=O)n3C)c1 1.81%, CCC1OC(C2CC2)CC2=C1C(=O)OC(C)(C)O2 (stereo unspecified) -31.2%, CCN(CC)S(=O)(=O)c1cccc(C(=O)NCC(=O)OCC(=O)NCc2ccccc2)c1 1.85%, Cc1cc(CNCc2c(C(=O)N(C)Cc3ccccc3)nc3ccccn23)nn1C 12.7%, COc1ccc(CCn2c(NN=C3CCCC3)nc3c2c(=O)[nH]c(=O)n3C)cc1 14%, COc1ccccc1-n1ccnc(SCC(=O)NC2CCCCC2)c1=O 1.62%, CN(C)CCCn1c(N)c(C#N)c2nc(C#N)c(C#N)nc21 -20%, CC(c1cccnc1)N(CCN(C)C)C(=O)Nc1ccc(Cl)c(Cl)c1 (stereo unspecified) -1.18%, COc1ccc(OC)c(NC(=O)c2ccc3c(c2)C(=O)N(c2ccc(OC(C)=O)cc2)C3=O)c1 15.1%
